Experimental data taken from PubChem BioAssay AID2384 (Southern Research Specialized Biocontainment Screening …, 2010).
Hit rate of the full screen: of about 2,300 compounds, about 1,100 (48%) were called active. How the calls were made is not given here. So high a share suggests a set chosen from earlier hits. The list shows a part of the results. Where a call stands in place of a potency, no number is given. Potency and affinity values are given separately.

Assay: inhibitors in S. typhi counter-screen strain, dose response, counter-screen for PhoP regulon inhibitor project, fluorescence, 4 h (AID 2384)
Conditions: S. typhi GFP reporter counter-screen; series mostly up to 150 µM

Structure (SMILES)	inhibition
COc1ccc(CC(=O)N(Cc2cc3cc(OC)ccc3[nH]c2=O)C(C)C)cc1	inactive
CC(=O)c1cccc(NC(=O)CCC2CCCC2)c1	inactive
CCC(=O)Nc1nnc(-c2ccco2)o1	inactive
Cc1cc(=O)n(CC(C)C)c(O)c1C#N	inactive
S=C1NCN(C2CCCCC2)CN1c1ccccc1	inactive
CCc1nccc2c1[nH]c1ccccc12	inactive
C=CCOc1ccc(-c2n[nH]c(=S)o2)cc1	inactive
O=C1c2ccccc2C2=Nc3ccccc3SC(c3ccccc3F)C12 (stereo not given)	inactive
COc1ccc(NC2=Nc3ccccc3CC2)cc1	inactive
Cc1cccc(NS(=O)(=O)c2ccc3c(c2)OCCO3)c1	inactive
c1ccc(CNc2nc(-c3ccccn3)nc3ccccc23)cc1	inactive
Cc1ccc(Cn2c(=N)c(C(=O)NCc3ccco3)cc3c(=O)n4ccccc4nc32)cc1	inactive
CN(CCO)CC(O)Cn1cnc2c1c(=O)n(C)c(=O)n2C (stereo not given) (tested in a mixture with another compound)	inactive
COc1ccc(N2CCN(C(=O)c3cc4c(s3)-c3ccccc3S(=O)(=O)C4)CC2)cc1	inactive
c1ccc(-c2nnc(-c3c[nH]c4ccccc34)nc2-c2ccccc2)cc1	inactive
O=c1oc2ccccc2c(O)c1C(c1ccccn1)c1c(O)c2ccccc2oc1=O	inactive
CC(C)(C)n1nc2c(c1NC(=O)Cc1cccs1)CSC2	inactive
CN(C)CCCN(C(=O)c1cc2cc([N+](=O)[O-])ccc2s1)c1nc2cc3c(cc2s1)OCCO3	inactive
CCCCN(C)C(=O)c1ccc(S(=O)(=O)N2CCOCC2)cc1	inactive
COC(=O)c1ccc(S(=O)(=O)N2CCC(c3nc4ccccc4o3)CC2)cc1	inactive
O=C(NCc1cccnc1)C1c2ccccc2C(=O)N1Cc1ccccc1 (stereo not given)	inactive
CCOC(=O)c1c(C)sc2c1N(C(C)=O)c1cc(Cl)ccc1S2	inactive
NC(=O)c1c(NC(=O)CSc2nc(N)cc(=O)[nH]2)sc2c1CCCC2	inactive

Structure (SMILES)	inhibition
O=C(CC(=O)NCc1ccccc1)NCc1ccccc1	inactive
CCOc1ccc(NC(=O)CN(C)C(=O)c2ccccc2CCc2ccccc2)cc1OCC	inactive
CCOCCCNC(=O)CN1CCN(Cc2ccccc2C)C1=O	inactive
COC(=O)C1C(=O)C2=C(CC1C)Nc1ccccc1NC2c1ccc(C)s1 (stereo not given)	inactive
CCc1nn(CCCN2CCN(c3cccc(Cl)c3)CC2)c(=O)n1CCOc1ccccc1	inactive
Cc1nn(Cc2ccccc2Cl)c2sc(C(=O)Nc3ccccc3N3CCOCC3)cc12	inactive
CN1C(=O)C2(Nc3ccccc3-c3nc4ccccc4n32)c2ccccc21 (stereo not given)	inactive
Oc1c(Br)cc(Br)cc1CNc1ccccn1	inactive
CC(C)N=C1NN=C(c2ccc(F)cc2)CS1	inactive
Cc1c(O)cccc1C(=O)N[C@@H](CSc1ccccc1)[C@H](O)CN1C[C@H]2CCCC[C@H]2C[C@H]1C(=O)NC(C)(C)C	inactive
COc1ccc(OCC(=O)Nc2ccc3c(c2)nc(CCN2CCC(C)CC2)n3C)cc1	inactive
Cn1c(CN2CCCCC2)nc2cc(NS(=O)(=O)c3ccc(Cl)cc3)ccc21	inactive
O=C(Nc1ccccc1)C1=C(O)CC(c2ccc(Cl)cc2)N2CCN=C12 (stereo not given)	inactive
O=c1c2cnn(-c3ccccc3)c2ncn1CCc1ccccc1	inactive
O=C(NC(=O)c1ccccc1)OCC1CCCN2CCCCC12 (stereo not given)	inactive
COc1ccccc1NC(=O)Cn1nc(-c2ccncc2)nc1SCC(=O)NC1CCCC1	inactive
C=CCn1c(C)c(C(C)=O)c(SC)nc1=S	inactive
Nc1nonc1C(=O)NCCN=Cc1cc(Cc2ccccc2)cc(Br)c1O	inactive
CCN(CC)Cc1c(C(=O)N/N=C/c2cccs2)nnn1-c1nonc1N	inactive
CCOC(=O)c1c(C)[nH]c(C(=O)CN2C(=O)NC(C)(c3ccc4ccccc4c3)C2=O)c1C (stereo not given)	inactive
CCOC(=O)C(NC(=O)c1cccnc1)(Nc1cccc(C)n1)C(F)(F)F (stereo not given)	inactive
Nc1[nH]c(=O)ncc1F	inactive
O=C(Nc1cccnc1)c1cc(Br)c(Br)s1	inactive

Structure (SMILES)	inhibition
COc1ccc(/C=N/NC(=O)c2cccnc2)cc1	inactive
N#CCC(=O)N/N=C/c1ccccc1Cl	inactive
CCN(CC)Cc1c(C(=O)N/N=C/c2cccc3ccccc23)nnn1-c1nonc1N	inactive
O=C(N/N=C/c1cccnc1)c1cccc(Cl)c1	inactive
CCN(CC)S(=O)(=O)c1cc(NC(=O)C2Cc3ccccc3C(=O)O2)ccc1C (stereo not given)	inactive
Cc1ncc([N+](=O)[O-])n1CC(=O)NC1CCCC1	inactive
CC(C)C(c1nnnn1Cc1ccccc1)N(CCCO)Cc1cc2cc3c(cc2[nH]c1=O)OCO3 (stereo not given)	inactive
COC(=O)c1ccc(CSc2ccc3nnc(-c4ccc(OC)c(OC)c4)n3n2)o1	inactive
CCOc1ccc2nnnn2n1	inactive
Cc1ccsc1/C=N/Nc1ccc(C(=O)O)cc1	inactive
Cc1ccsc1/C=N/NC(=O)c1ccncc1	inactive
CCOC(=O)C1Nc2c(F)cc(C)cc2C2c3ccccc3CC12 (stereo not given)	inactive
CC1(C)CC(=O)C(C=NCC2CCN(C(=O)Cc3ccccc3)CC2)=C(O)C1	inactive
CC(C)c1ccc(NC(=O)CSc2nnc(-c3ccccn3)n2C)cc1	inactive
Cc1ccc(/C=N/NC(=O)CSc2nc3ccccc3n2C)s1	inactive
COc1ccc(NC(=O)CC2Sc3ncnn3C2=O)cc1 (stereo not given)	inactive
COc1ccc(CCNC2CCCCC2)cc1	inactive
O=Cc1cc(CCC(=O)O)ccc1O	inactive
CCOC(=O)c1ccc(NC(=O)c2cc3c(s2)CCC3)cc1	inactive
CCOC(=O)c1ccc(NC(=O)CSc2nc(N3CCOCC3)nc(N3CCOCC3)n2)cc1	inactive
CCCCOc1ccc(CN2CCC(O)CC2)cc1	inactive
CCCCCCOc1ccc(N2C(=O)CC(SC(=NCC)NCC)C2=O)cc1 (stereo not given)	inactive
Cc1cc(C)n2nc(SCn3nnc4ccccc4c3=O)nc2n1	inactive

Structure (SMILES)	inhibition
Cc1ccc(NC(=O)CSc2ccc(-c3ccco3)nn2)cc1	inactive
O=C(CCNC(=O)c1ccco1)Nc1cccc(Br)c1	inactive
CCC1(CC)C(=O)NC(=O)NC1=Nc1cccc(OC)c1	inactive
Cc1ccc(N2C(N)=C(C#N)C(c3cccnc3)C3=C2CC(C)(C)CC3=O)cc1 (stereo not given)	inactive
C=CCSc1nnc(NC(=O)CSc2nc3ccccc3o2)s1	inactive
COc1ccccc1C(=O)NNC1=C(C(=O)C(F)(F)F)CCC1	inactive
Cc1cc(C)c(-n2nnnc2SC(C)C)c(C)c1	inactive
COc1cc2c(cc1OC)[C@H](Cc1ccc(O)cc1)NCC2	inactive
Cc1cccc(N2CCN(C(=O)CCN3C(=S)NC(C)(C)CC3C)CC2)c1C (stereo not given)	inactive
COc1cc2c(cc1OC)CN(C(=O)CCCN1C(=O)c3ccccc3C1=O)CC2	inactive
COc1ccc(C(=O)Oc2cc(C(=S)N3CCOCC3)ccc2OC)cc1	inactive
Cc1c(-n2c(SCC(=O)C(C)(C)C)nc3ccccc3c2=O)c(=O)n(-c2ccccc2)n1C	inactive
NC(=O)c1cc(C(=O)c2ccc(Cl)cc2Cl)c[nH]1	inactive
NC(=O)c1ccc[n+](CC(=O)c2cccc([N+](=O)[O-])c2)c1	inactive
O=Cc1ccc(N2CCCCCC2)cc1	inactive
CC(C)CN1CCN(Cc2cnc(N3CCOCC3)s2)CC1CCO (stereo not given)	inactive
O=C1c2ccccc2NC(c2cccc([N+](=O)[O-])c2)N1CCc1ccccc1 (stereo not given)	inactive
CN1C(=O)/C(=C2/C=Cc3ccccc3N2CCCS(=O)(=O)O)SC1=S	inactive
CCOC(=O)c1nc(C)n(-c2cc(Cl)ccc2Cl)n1	inactive
COc1ccccc1C1CN(c2ccc(F)cc2F)N=C1c1cccs1 (stereo not given)	inactive
Cc1n[nH]c(=O)nc1NCCc1ccccc1	inactive
Cc1cccc(OCCSc2nnc(-c3ccoc3C)n2C)c1	inactive
CC(C)CC(=O)N1CCN(C(=O)CCC2CCCC2)CC1	inactive

Structure (SMILES)	inhibition
Cc1cccc(NC(=O)C2CCCN2S(=O)(=O)c2ccc3c(c2)n(C)c(=O)c(=O)n3C)c1 (stereo not given)	inactive
Cc1cc(=O)oc2ccc(OCC(=O)N3CCC(C)CC3)cc12	inactive
O=C(Nc1ccc(Cl)cc1)N1CCCN(Cc2ccccc2F)C1	inactive
O=C(CCN1CCOCC1)Nc1ccccc1	inactive
O=C(COc1ccc(Cl)cc1)N1CCN(C2CCCC2)CC1	inactive
O=C(O)COc1ccc(F)cc1Br	inactive
O=C(/C=C/c1ccc(Cl)cc1Cl)NCc1ccncc1	inactive
CCCSc1nc2cc(OC)c(OC)cc2c(=N)n1CCCN1CCOCC1	inactive
COc1ccccc1Nc1nc(Cl)c(C=O)s1	inactive
COc1ccccc1-n1nc(C(=O)NCc2ccco2)c2ccccc2c1=O	inactive
CC(C)(C)c1ccc(NC(=O)NCc2ccco2)cc1	inactive
CC(C)(C)c1nc(SCC(=O)NCc2ccco2)c2ccccc2n1	inactive
CCOC(=O)c1cc(-c2ccncc2)nc2c1c(C)nn2-c1ccccn1	inactive
COc1cc(C(c2nnnn2C2CCCC2)N2CCN(C)CC2)cc(OC)c1OC (stereo not given)	inactive
COc1ccc(N=CC2=C(Nc3ccc(OC)cc3)c3c(C)nn(-c4ccccn4)c3CC2)cc1	inactive
Cc1cc(C)nc(SCC(=O)Nc2sc3c(c2C#N)CCC(C)C3)n1 (stereo not given)	inactive
O=C(CSc1ncc(-c2ccc(F)cc2)[nH]1)NCc1ccco1	inactive
O=C(CSc1nc2c(c(=O)n1-c1ccc(F)cc1)SCC2)NCc1ccco1	inactive
Oc1ccccc1N=Cc1c(O)ccc2oc3c(c12)CCCC3	inactive
CCCCOc1ccc(C2=NNC(=O)CC2)cc1	inactive
Cc1c(C(=O)Nc2ccncc2)sc2nc(-c3ccc(F)cc3)cn12	inactive
Cc1ccc(C(=O)Nc2ccc3c(c2)ncn3C)cc1	inactive
Cc1cc(C)c([C@@H]2C[C@H]3CN(C4CCCC4)C(=O)[C@]34CCCN24)c(-n2cccn2)c1	inactive
